Results taken from the supplement of paper PMC6897291.
Where a name gives a salt, the structure may show the parent alone.

Test system: U-2932
Test: growth inhibition by drug plus 177Lu-lilotomab satetraxetan (1 - RLU/untreated control) (fraction); higher = stronger inhibition
Details: 10 nM; time (day): 4; 177Lu-lilotomab satetraxetan 1 ug/ml
In short: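 RIVA or U-2932 cells, untreated or pretreated 18 h with a radiolabelled anti-CD37 antibody conjugate (~600 MBq/mg; 0.5 µg/ml RIVA, 1 µg/ml U-2932), were washed and seeded at 3,000 cells/well on plates pre-printed with the Selleck Cambridge Cancer Compound library. Doses were 10/100 nM (RIVA) or 10/1,000 nM (U-2932). RealTime-Glo luminescence was read daily from day 3 after 1 h at 37°C. Growth inhibition is 1 − RLU/mean of 48 untreated no-drug wells per plate.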

Compound | growth inhibition by drug plus 177Lu-lilotomab satetraxetan
Nc1cc(C(F)(F)F)c(-c2cc(N3CCOCC3)nc(N3CCOCC3)n2)cn1 | -0.0899
CC(C)(C)c1ccc(S(=O)(=O)/C=C/C#N)cc1 | 0.0216
C[C@]1(c2nc3c(C(N)=O)cccc3[nH]2)CCCN1 [ABT-888 (Veliparib)] | -0.0127
Cc1ccc(NC(=O)c2ccc(CN3CC[C@H](N(C)C)C3)c(C(F)(F)F)c2)cc1Nc1nccc(-c2cncnc2)n1 [Bafetinib (INNO-406)] | 0.0566
C[C@]12CC[C@@H]3c4ccc(O)cc4CC[C@H]3[C@@H]1CCC2=O [Estrone] | 0.0899
O=C(c1ccc(OCCN2CCCCC2)cc1)c1c(-c2ccc(O)cc2)sc2cc(O)ccc12 [Evista (Raloxifene Hydrochloride)] | 0.0219
CCN(CC)CCNC(=O)c1c(C)[nH]c(/C=C2\C(=O)Nc3ccc(F)cc32)c1C [Sunitinib Malate (Sutent)] | -0.0528
CCOc1ccc(Nc2nc(-c3c(C)nc4ccccn34)cs2)cc1 | 0.185
C=CC(=O)N1CCC[C@@H](n2nc(-c3ccc(Oc4ccccc4)cc3)c3c(N)ncnc32)C1 | 0.56
CS(=O)(=O)c1cccc(CNc2nc(Nc3ccc4c(c3)CCC(=O)N4)ncc2C(F)(F)F)c1 | 0.0519
CC(NC(=O)c1ccccc1/N=C/c1c(O)ccc2ccccc12)c1ccccc1 (stereo not drawn) [Sirtinol] | 0.0759
CN(Cc1cnc2nc(N)nc(N)c2n1)c1ccc(C(=O)N[C@@H](CCC(=O)O)C(=O)O)cc1 [Abitrexate (Methotrexate)] | -0.083
OCCn1cc(-c2cnc3nnn(Cc4ccc5ncccc5c4)c3n2)cn1 | 0.043
COc1cc(Nc2ncc(F)c(Nc3ccc4c(n3)NC(=O)C(C)(C)O4)n2)cc(OC)c1OC [R406(free base)] | 0.0369
COc1cccc2c1C(=O)c1c(O)c3c(c(O)c1C2=O)C[C@@](O)(C(=O)CO)C[C@@H]3O[C@H]1C[C@H](N)[C@H](O)[C@H](C)O1 [Doxorubicin (Adriamycin)] | 0.492
CN(NC(=O)CC(=O)NN(C)C(=S)c1ccccc1)C(=S)c1ccccc1 [Elesclomol] | 0.88
CN(C)CCOc1ccc(/C(=C(/CCCl)c2ccccc2)c2ccccc2)cc1 [Toremifene Citrate (Fareston, Acapodene)] | 0.144
CN1CCN(CCOc2cc(OC3CCOCC3)c3c(Nc4c(Cl)ccc5c4OCO5)ncnc3c2)CC1 [Saracatinib (AZD0530)] | -0.00671
CC(C)C[C@H](NC(=O)[C@H](Cc1ccccc1)NC(=O)c1cnccn1)B(O)O [Bortezomib (Velcade)] | 0.967
Cn1cncc1[C@@](N)(c1ccc(Cl)cc1)c1ccc2c(c1)c(-c1cccc(Cl)c1)cc(=O)n2C [Tipifarnib (Zarnestra)] | 0.0674
COC(=O)c1ccc2c(C(=Nc3ccc(N(C)C(=O)CN4CCN(C)CC4)cc3)c3ccccc3)c(O)[nH]c2c1 [BIBF1120 (Vargatef)] | -0.0397
CC[C@@H]1/C=C(\C)C[C@H](C)C[C@H](OC)[C@H]2O[C@@](O)(C(=O)C(=O)N3CCCC[C@H]3C(=O)O[C@H](/C(C)=C/[C@@H]3CC[C@H](Cl)[C@H](OC)C3)[C@H](C)[C@@H](O)CC1=O)[C@H](C)C[C@@H]2OC [Pimecrolimus] | 0.242
CN(C)CCOc1ccc(-c2nc(-c3ccncc3)c(-c3ccc4c(c3)CC/C4=N\O)[nH]2)cc1 | -0.0236
COc1ccc(CCN2CCN(CCCc3ccccc3)CC2)cc1OC | -0.0209
CNC(=O)c1cc(Oc2ccc(NC(=O)Nc3cc(C(C)(C)C)nn3-c3ccc4ncccc4c3)c(F)c2)ccn1 [DCC-2036 (Rebastinib)] | 0.0699
CCC(C)(C)C(=O)O[C@H]1C[C@@H](C)C=C2C=C[C@H](C)[C@H](CC[C@@H]3C[C@@H](O)CC(=O)O3)[C@H]21 [Simvastatin (Zocor)] | -0.0212
CCc1ccc(CCOc2ccc(CC3SC(=O)NC3=O)cc2)nc1 (stereo not drawn) [Pioglitazone (Actos)] | -0.0372
O=C(O)C(Cc1c[nH]c2ccccc12)N1C(=O)c2ccccc2C1=O (stereo not drawn) | -0.0477
